Most compounds without a hit are left out; they make up all but 4.5% or so of the library.
SKKanGAS inh: inhibitors of SKKanGAS S. pyogenes growth in kanamycin (SK-promoter or general growth effect); 1.3% of 300,000 active; BacTiter-Glo, 6 h; inhibition, % at 7.5 µM;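 active = mean replicate score, as percent of positive control median, at least 50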;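 note: strain carries kanamycin resistance gene driven by streptokinase promoter and grows in 40 µg/ml kanamycin; loss of luminescence reflects streptokinase promoter inhibition or plain growth inhibition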
tim23-1 inh: growth inhibitors of tim23-1 mutant yeast; inhibition, % at 20 µM; AID 463212; S. cerevisiae tim23-1 growth, BacTiter-Glo luminescence, 24 h; 1.3% of 330,000 active;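 active = growth inhibition of the mutant yeast at or above 50%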;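 note: temperature-sensitive mutant grown at 25 °C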
tim10-1 inh: inhibits growth of tim10-1 mutant yeast; AID 463190; S. cerevisiae tim10-1 ts strain growth, BacTiter-Glo, 24 h; 2.2% of 330,000 active; inhibition, % at 20 µM;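 active = inhibition of at least 40%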;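 note: mutant grown at 25 °C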
NALP3 yeast inh: blocks the NALP3 inflammasome reconstituted in yeast | 0.39% of 330,000 active | Yeast reconstituted NLRP3/ASC/caspase-1, beta-gal luminescence, 24 h | inhibition, % at 10 µM;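 active = inhibition of 50% or more; inactive = inhibition below 50%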
TIM10 inh: TIM10 yeast growth inhibition; 1.4% of 330,000 active; S. cerevisiae TIM10 strain growth, BacTiter-Glo luminescence, 24 h; inhibition, % at 10 µM;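 active = inhibition of 40% or more at the single tested concentration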;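 note: wild-type TIM10 isogenic control strain grown at permissive 25 °C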
PfHsp90 yeast 2: growth inhibition of yeast expressing Plasmodium Hsp90; S. cerevisiae expressing PfHsp90, BacTiter-Glo ATP, 48 h; yeast lacking PDR1 and PDR3 efflux regulators; inhibition, % at 9.4 µM; 0.32% of 310,000 active;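 active = every replicate shows inhibition above about 80%, whatever the replicate mean, limit read from the data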
A number is an active result; i = inactive; ? = inconclusive; nt = no result given.

SMILES	SKKanGAS inh	tim23-1 inh	tim10-1 inh	NALP3 yeast inh	TIM10 inh	PfHsp90 yeast 2
CC1CCc2c(C(=O)Nc3cccc(-c4nn[nH]n4)c3)csc2C1 (stereo not given)	56	i	i	i	i	i
CCCCn1c(=S)[nH]c2ccc(N3CCOCC3)cc2c1=O	i	i	i	i	i	nt
CCOc1ccc(Cl)cc1S(=O)(=O)n1cnc2cc(C)c(C)cc21	51.5	i	i	i	i	i
CC1CC(C)CN(CC(=O)NNC(=O)COc2ccc(Cl)cc2)C1 (stereo not given)	nt	i	i	i	i	i
C=CCC1(CC=C)CCCN1C(=O)c1cc(COc2ccccc2SC)on1	i	i	i	i	i	i
O=C(/C=C1\NC2(CCCC2)Cc2ccccc21)C(=O)N/N=C/c1ccccc1O	96	i	i	i	i	i
O=C(CSc1nc2nc(-c3cccs3)cc(C(F)(F)F)c2c(=O)[nH]1)Nc1ccc(F)c(F)c1	88	i	i	i	i	i
O=C1C=CC(=O)N1Cc1ccncc1	nt	nt	nt	nt	nt	i
FC(F)(F)c1ccc(Oc2ccc3ccccc3c2Br)nc1	63	i	i	i	i	i
O=C(N/N=C/c1cc2c3c(c1O)CCCN3CCC2)c1ccccc1O	55	nt	nt	nt	nt	107
Cc1ccc(/C=[N+](\[O-])c2ccc(N(C)C)cc2)c2nsnc12	i	i	i	i	i	108.6
CC(=O)Nc1sc(NC(=O)c2ccc([N+](=O)[O-])cc2)nc1-c1cccs1	56	i	i	i	i	i
CC(C)CC(NC(N)=O)C(=O)Nc1ccc(Cl)c(Cl)c1 (stereo not given)	i	i	i	i	i	i
CC1CCN(S(=O)(=O)c2cccc(C(=O)NC3CCCC3)c2)CC1	i	i	i	i	i	i
CCCCCCc1cc2cc(C(=O)OCC)c(=O)oc2cc1O	56	i	i	i	i	i
CCCCCCCCCCC(=O)NNC(=O)c1c(O)c2ccccc2n(CC)c1=O	101	i	i	i	i	nt
O=C(/C=C/c1ccco1)Nc1ccc2nc3n(c(=O)c2c1)CCCC3	i	i	i	i	i	i
Cn1cc(C(c2ccccc2OCC(=O)O)c2cn(C)c3ccccc23)c2ccccc21	i	i	i	i	i	i
CC1=C(C(=O)OCc2ccccc2)C(/C=C/c2ccccc2)NC(=S)N1 (stereo not given)	i	i	i	i	i	85
O=C(NC(=S)NNC(=O)c1cccs1)c1ccccc1	86.4	i	i	i	i	i
CCn1c(=O)c(C(=O)Nc2nc3ccccc3[nH]2)c(O)c2ccccc21	103	i	i	i	i	i
CCOc1ccc(S(=O)(=O)N2CCC(C(=O)NCC3CCCO3)CC2)cc1 (stereo not given)	i	i	i	i	i	i
COc1cc(C(=O)NCC(=O)N2CCN(S(=O)(=O)c3ccccc3)CC2)cc(OC)c1OC	i	i	i	i	i	i
COc1ccc(-c2noc(CN(C)Cc3ccccc3)n2)c(OC)c1OC	i	i	i	i	i	i
O=C(NN1C(=O)/C(=C/c2ccc(O)cc2)SC1=S)c1cccc(O)c1	i	i	i	i	i	i
SMILES	SKKanGAS inh	tim23-1 inh	tim10-1 inh	NALP3 yeast inh	TIM10 inh	PfHsp90 yeast 2
O=C(CNC(=O)c1ccccc1)NCCCSc1ccccc1	nt	i	i	i	i	i
CCOCc1c(C(=O)Nc2ccc3nc(N4CCOCC4)sc3c2)oc2ccccc12	nt	i	i	i	i	i
Cc1nc2ccc(NS(=O)(=O)c3c(F)cccc3F)cc2s1	nt	i	i	i	i	i
O=C(Nc1ccc(-c2csc(Nc3ccc(Cl)cc3)n2)cc1)c1cc([N+](=O)[O-])cc(C(F)(F)F)c1	75.4	i	i	i	i	i
Cc1ccc(NS(=O)(=O)c2cc(C(=O)Nc3cccnc3)ccc2C)cc1	i	i	i	i	i	i
CC(C)Oc1ccc(C(=O)Nc2ccc(Cl)c(S(=O)(=O)Nc3ccc(Cl)cc3)c2)cc1	110.2	i	i	i	i	i
Cc1ccccc1-c1cc2nc(-c3ccc([N+](=O)[O-])cc3)cc(=O)n2[nH]1	?	i	i	i	i	i
CC(OC(=O)c1cccc(-n2cnnn2)c1)C(=O)NCc1ccccc1 (stereo not given)	i	i	i	i	i	nt
Cc1ccc(Cl)cc1NC(=O)CON=C(N)c1ccccc1	nt	i	i	i	i	i
COc1ccc(CNc2oc(Cc3cccc4ccccc34)nc2C#N)cc1	54	i	i	i	i	i
Cc1c(C(=O)O)sc(S(=O)(=O)N2CCN(C(=O)Cc3ccc(F)cc3)CC2)c1C(=O)O	nt	i	i	i	i	nt
COC(CNC(=O)C(=O)NCC1OCCN1S(=O)(=O)c1ccccc1)OC (stereo not given)	i	i	i	i	i	i
Cc1nn(-c2cccc(Cl)c2)c2c1C(c1ccncc1)C(C#N)=C(N)O2 (stereo not given)	i	i	i	i	i	nt
Cc1sc2ncnc(N3CCC(C(=O)Nc4ccc(Cl)cc4Cl)CC3)c2c1C	50	i	i	i	i	i
CN(C)CCN(C(=O)c1ccc(S(=O)(=O)N2CCCC2)cc1)c1nc2ccc(Br)cc2s1	i	i	i	i	i	i
CCOC(=O)c1sc(NC(=O)CNCc2ccccn2)c(C(=O)OCC)c1C	87.5	i	i	i	i	i
Cn1nnnc1SCC1=C(C(=O)O)N2C(=O)C(NC(=O)C3CC3c3ccccc3)C2SC1 (stereo not given)	101	i	i	i	i	i
C[C@H]1COc2c(N3CCN(C)CC3)c(F)cc3c(=O)c(C(=O)O)cn1c23	107	i	i	i	i	i
CCN(CC)c1ccc(C(=C2C=CC(=[N+](CC)CC)C=C2)c2ccc(N(CC)CC)cc2)cc1	nt	nt	nt	nt	nt	136
CCO/N=C(\N)c1[nH]ncc1Br	i	i	i	i	i	i
O=C(CNC(=O)C12CC3CC(CC(C3)C1)C2)OCc1cc(=O)n2cc(Br)ccc2n1	i	i	i	i	i	i
COc1cc(/C=C2/N=C(c3ccccc3F)OC2=O)cc(Cl)c1OS(C)(=O)=O	i	i	i	i	i	i
CC(=O)COC(=O)c1cc(-c2ccc(C)cc2)nc2ccccc12	i	i	i	i	i	i
COc1cccc(-c2nc(C#N)c(N3CCN(C(=O)c4ccco4)CC3)o2)c1	i	i	i	i	i	i
O=C(Nc1nc(-c2ccccc2)c(-c2ccccc2)o1)c1ccc(F)cc1	101	i	i	i	i	105
SMILES	SKKanGAS inh	tim23-1 inh	tim10-1 inh	NALP3 yeast inh	TIM10 inh	PfHsp90 yeast 2
O=C(Nc1cccc(F)c1)C1CCCCC1	nt	i	i	i	i	i
O=C(Nc1ccc2c(c1)OCO2)N1CCN(c2ncc(C(F)(F)F)cc2Cl)CC1	i	i	i	i	i	i
Clc1ccc2nc(-c3ccccn3)c(Nc3ccc4c(c3)OCO4)n2c1	92	nt	nt	nt	nt	i
CCc1cc(C(=O)N2CCN(S(=O)(=O)c3ccc(Cl)cc3)CC2)sc1C	nt	i	i	i	i	nt
CCN(CC)C(=O)Cn1cc(C(=O)C(=O)N2CCN(Cc3ccc4c(c3)OCO4)CC2)c2ccccc21	i	i	i	i	i	i
COc1cccc(C(=O)Nc2nc(-c3ccccc3)c(-c3ccccc3)o2)c1	92	i	i	i	i	i
Cc1cccc2sc(NNC(=O)c3cc(=O)c4ccccc4o3)nc12	85.3	i	i	i	i	i

Bioassay records as filed in PubChem BioAssay.
